From PubChem BioAssay
MEKK3 PB1 HTS: modulators (inhibitors or enhancers) of MEK5 binding to human MEKK3 PB1 domain. bead-based flow cytometry, Alexa488-MEK5 binding to MEKK3; actives lie on both sides; 0 = blocked by unlabeled MEK5, 100 = vehicle. binding response (% of control), % at 10 µM. actives 1.4% (n = 290,000);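 active = binding response more than 3 SD above or below the average of its plate-row segment, actives on both sides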;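 note: Alexa488 bead fluorescence after subtracting the streptavidin-only scavenger bead signal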
Target sequence (Q99759 whole entry, looked up, the tested form may be a part): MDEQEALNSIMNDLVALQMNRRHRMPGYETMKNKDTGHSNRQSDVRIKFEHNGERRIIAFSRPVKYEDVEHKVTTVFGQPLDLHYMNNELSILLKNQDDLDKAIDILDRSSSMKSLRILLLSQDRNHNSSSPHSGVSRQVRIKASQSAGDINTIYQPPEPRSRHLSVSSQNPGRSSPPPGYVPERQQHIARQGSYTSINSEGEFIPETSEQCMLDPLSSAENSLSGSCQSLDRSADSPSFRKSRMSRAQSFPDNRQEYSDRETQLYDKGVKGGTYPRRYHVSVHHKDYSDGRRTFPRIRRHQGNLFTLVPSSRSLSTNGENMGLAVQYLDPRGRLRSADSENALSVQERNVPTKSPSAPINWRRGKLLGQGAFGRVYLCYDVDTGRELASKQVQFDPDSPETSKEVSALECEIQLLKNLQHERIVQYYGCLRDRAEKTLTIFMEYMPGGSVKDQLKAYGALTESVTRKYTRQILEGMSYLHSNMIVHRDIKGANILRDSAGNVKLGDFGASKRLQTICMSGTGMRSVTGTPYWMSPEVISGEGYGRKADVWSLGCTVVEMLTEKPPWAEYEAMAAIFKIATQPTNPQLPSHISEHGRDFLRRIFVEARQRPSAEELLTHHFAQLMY
MEKK2wt PB1 HTS: raises or lowers MEK5 binding to wildtype human MEKK2 PB1 domain | Q9Y2U5 | bead flow cytometry, Alexa488-MEK5 binding to MEKK2 WT; actives lie on both sides | binding response (% of control), % at 10 µM | actives 1.1% (n = 290,000) | AID 1531; in the data active = binding response below about 67% or above about 130%
MEKK2mut PB1 HTS: signal of MEK5 binding to mutant human MEKK2 PB1 domain; bead flow cytometry, Alexa488-MEK5 binding to MEKK2 mutant; percent response, % at 10 µM; actives 0.35% (n = 290,000); AID 1530; in the data active = percent response above about 24%, passing the limit was not always enough
UBC13 polyUb: inhibitors of human UBC13 polyubiquitin chain formation; P61088; TR-FRET; inhibition, % at 20 µM; actives 0.47% (n = 330,000); in the data active = inhibition above about 45%, passing the limit was not always enough
* = called active by the depositor; i = inactive; · = not tested or not shown; [ ] = another dose, or the depositor's remark. A selection: hits, their analogues and other compounds. The true share with any hit is near 2.3%.

SMILES | MEKK3 PB1 HTS | MEKK2wt PB1 HTS | MEKK2mut PB1 HTS | UBC13 polyUb
O=C(O)CCNS(=O)(=O)c1ccc2c(c1)OCCCO2 | 104.0 | 106.0 | 1.0 | 3.8
O=c1cc(N2CCN(c3ccccc3F)CC2)[nH]c(=O)n1-c1ccc(Br)cc1 | 104.0 | 109.0 | 13.0 | -5.7
CCOc1ccccc1Nc1nc(-c2sc(NC(=O)c3ccccc3)nc2C)cs1 | 104.0 | 113.0 | 5.0 | 69.3*
CCCCC(=O)NC(=S)Nc1nnn(CCC)n1 | 43.0*[inhibitor] | 53.0 | -18.0 | 4.1
Cc1nc(NC2=NCN(C3CCCCC3C)CN2)nc2ccccc12 (configuration not stated) | 102.0 | 139.0* | 11.0 | ·
CCCNC(=O)C1(CC2CC(c3ccccc3)=NO2)CCN(C(=O)C2CCCC2)CC1 (configuration not stated) | · | · | · | 8.5
CC(OC(=O)c1oc2ccccc2c1COc1ccccc1)C(N)=O (configuration not stated) | · | · | · | 9.0
CC1(C2CC2)NC(=O)N(CC(=O)Nc2ccccc2F)C1=O (configuration not stated) | · | · | · | -0.9
C/C(=N/NC(=O)c1sc(NS(=O)(=O)c2ccccc2)nc1C)c1ccccc1 | 99.0 | 109.0 | 11.0 | -6.0
CCCN1C2CCCC1CC(NC(=S)Nc1ccc(OC)cc1)C2 (configuration not stated) | 102.0 | 105.0 | 4.0 | 0.2
Cc1ccc(C(=O)COC(=O)c2cc(Cl)ccc2O)cc1[N+](=O)[O-] | 101.0 | 101.0 | 0.0 | 7.5
Cc1cccc2sc(N(CCCN(C)C)C(=O)c3ccc(C(=O)c4ccccc4)cc3)nc12 | 106.0 | 168.0* | 33.0* | 29.0
N#Cc1ccc(CN2CCN(CC(=O)NCCc3ccc(Cl)cc3Cl)CC2)cc1 | 103.0 | 151.0* | 28.0* | 11.8
C=CCNC(=S)NNC(=O)c1ccncc1 | 106.0 | 100.0 | -10.0 | -6.7
Cc1ccc(-c2nn(-c3ccccc3)cc2CO)cc1 | 107.0 | 110.0 | 11.0 | 2.0
Cc1cc2cc(CNC(=O)c3ccc(Br)o3)ccc2[nH]1 | 68.0 | 53.0*[inhibitor] | 1.0 | -11.0
CN(C)CCCN(C(=O)c1ccc(C(=O)c2ccccc2)cc1)c1nc2ccc(F)cc2s1 | 107.0 | 174.0* | 14.0 | 33.4
Cc1ccc(C)c(OCc2cc(C(=O)NC3CCN(Cc4ccccc4)CC3)no2)c1 | 106.0 | 135.0* | 11.0 | 40.5
O=C(CSc1nnc(CNC(=O)c2c(F)cccc2F)o1)Nc1ccc2c(c1)OCCO2 | 104.0 | 108.0 | 6.0 | 3.2
O=C(O)C1Nc2c(C(=O)N3CCOCC3)cccc2C2C=CCC12 (configuration not stated) | 97.0 | 98.0 | -4.0 | -21.5
CCCCCCCCCCCCCCCC[N+](C)(C)CC | · | · | · | 90.7*
O=C(NCCNC(=O)c1ccccc1F)c1ccco1 | 0.0*[inhibitor] | -12.0*[inhibitor] | -25.0 | -0.7
Cc1nc(N)sc1C(=O)N/N=C/c1ccccc1[N+](=O)[O-] | 87.0 | 94.0 | -2.0 | 94.8*
CCN(CC)c1ccc(/C=C/c2cccc[n+]2C)c(OC)c1 | 98.0 | 12.0* | 21.0 | i
Cc1ccc(C(C)C)c(OCc2nn(CC(=O)c3ccc(OC(F)F)cc3)c3[n+]2CCCCC3)c1 | 114.0 | 217.0* | 47.0 | 44.3
SMILES | MEKK3 PB1 HTS | MEKK2wt PB1 HTS | MEKK2mut PB1 HTS | UBC13 polyUb
O=[N+]([O-])c1ccc(/C=C/c2ccncc2)cc1 | 99.0 | -2.0*[inhibitor] | 8.0 | ·
CCCN1C/C(=C/c2ccc3c(c2)OCO3)C(=O)/C(=C/c2ccc3c(c2)OCO3)C1 | 136.0* | 109.0 | 1.0 | -14.6
O=C(Cc1c(Cl)cccc1Cl)N1CCN(S(=O)(=O)c2cccs2)CC1 | · | · | · | -7.8
COc1cccc(C(=O)Nc2ccc(-n3nncc3C(C)(C)C)cc2)c1 | 103.0 | 98.0 | -1.0 | -4.1
CCc1ccccc1NC(=O)COc1ccc2c(=O)c(Oc3cc(C)ccc3C)coc2c1 | 94.0 | 94.0 | -2.0 | -12.1
CCCCCCCCCCCCN1C/C(=C\C(=O)OCC)c2ccccc2S1(=O)=O | 93.0 | 95.0 | -12.0 | -33.9
CCOCCCNc1nc2c(C)cccn2c(=O)c1/C=C1\SC(=S)N(C(C)CC)C1=O (configuration not stated) | 28.0*[inhibitor] | · | 127.0* | -58.0
CCc1ccccc1NC(=S)NC1CC2CCC(C1)N2Cc1ccco1 (configuration not stated) | 106.0 | 104.0 | 4.0 | -2.2
COc1ccc2c(CSc3nnc(-c4cccnc4)n3-c3ccccc3F)cc(=O)oc2c1 | 115.0 | 102.0 | 0.0 | 3.7
CC(Sc1ccc([N+](=O)[O-])cn1)C(=O)Nc1nccs1 (configuration not stated) | 103.0 | 157.0* | 17.0 | -4.3
Cc1ccc(NC(=O)CN(C)C(=O)c2cccnc2Nc2cccc(C(F)(F)F)c2)cc1 | 113.0 | 123.0 | 9.0 | -2.1
CC1CCN(c2nc(/C=C/c3ccccc3)nc3ccccc23)CC1 | 101.0 | 112.0 | 6.0 | 3.9
CCN(CC)S(=O)(=O)c1ccc(N2CCN(C)CC2)c(NC(=O)Nc2ccc(C)cc2)c1 | 106.0 | 146.0* | 15.0 | 14.9
